PubChem BioAssay (NCATS)
Several values for one entry are separate records, joined by “and”; a condition that tells them apart may be missing. Equal entries are not always repeated. Results filed as inconclusive are left out. Activity calls are given as the source filed them. Unless noted, calls follow the shape of the dose curve; as a rule, active = well fitted curve in the direction sought with a large enough effect; inconclusive = small, poorly fitted or top-dose-only effect, or another doubt; inactive = no such curve, though single readings can be large; an effect the other way counts as inactive or inconclusive.

Tests used:
[1] = AP1 Signaling Pathway (AID 357; active = well fitted curve in either direction with a large enough effect, not every such curve was filed as active;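 also: ME-180 reporter cells stimulated with EGF at its EC50 level; % is scaled to controls: 0 for no effect and ±100 for the full control effect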); settings: ME-180 AP-1-bla reporter, EGF-induced, beta-lactamase ratio, 5 h
Outline: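 Titration-series screen for positive or negative modulators of EC50 EGF-induced signaling in ME-180 cells carrying an AP-1-driven beta-lactamase reporter. After 5 hours at 37 degrees Celsius, CCF4 460nm/530nm emission ratio gave %Activity; AC50 values derived.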

[2] = Stat Signaling Pathway (AID 446; active = well fitted curve in either direction with a large enough effect, not every such curve was filed as active;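 also: ME-180 cervical cancer cells given 40 pM IL-6 alongside compound; SIE-controlled beta-lactamase reporter measured as 460/530 nm FRET emission ratio; % is scaled to controls: 0 for no effect and ±100 for the full control effect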); settings: ME-180 SIE beta-lactamase reporter, IL-6 stimulated, 5 h
Outline: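 Reporter line: ME-180 cervical carcinoma, SIE-beta-lactamase. Treatment: compound with 40 pM IL-6, 5 hrs, 37 C, in low-serum OPTI-MEM with 10 mM HEPES pH 7.3. Detection: 460/530 nm fluorescence.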

[3] = target: Glucocorticoid receptor (Homo sapiens) (UniProt P04150); test: GR-GFP Redistribution (AID 450;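 active = compounds whose dose series gives a full or clear partial fitted curve of increased nuclear translocation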; also: potency is read from the fitted curve at half-maximal effect); settings: U2OS GR-GFP nuclear translocation, laser cytometry, 2 h
Glucocorticoid receptor (Homo sapiens), sequence (P04150 whole entry, looked up, the tested form may be a part): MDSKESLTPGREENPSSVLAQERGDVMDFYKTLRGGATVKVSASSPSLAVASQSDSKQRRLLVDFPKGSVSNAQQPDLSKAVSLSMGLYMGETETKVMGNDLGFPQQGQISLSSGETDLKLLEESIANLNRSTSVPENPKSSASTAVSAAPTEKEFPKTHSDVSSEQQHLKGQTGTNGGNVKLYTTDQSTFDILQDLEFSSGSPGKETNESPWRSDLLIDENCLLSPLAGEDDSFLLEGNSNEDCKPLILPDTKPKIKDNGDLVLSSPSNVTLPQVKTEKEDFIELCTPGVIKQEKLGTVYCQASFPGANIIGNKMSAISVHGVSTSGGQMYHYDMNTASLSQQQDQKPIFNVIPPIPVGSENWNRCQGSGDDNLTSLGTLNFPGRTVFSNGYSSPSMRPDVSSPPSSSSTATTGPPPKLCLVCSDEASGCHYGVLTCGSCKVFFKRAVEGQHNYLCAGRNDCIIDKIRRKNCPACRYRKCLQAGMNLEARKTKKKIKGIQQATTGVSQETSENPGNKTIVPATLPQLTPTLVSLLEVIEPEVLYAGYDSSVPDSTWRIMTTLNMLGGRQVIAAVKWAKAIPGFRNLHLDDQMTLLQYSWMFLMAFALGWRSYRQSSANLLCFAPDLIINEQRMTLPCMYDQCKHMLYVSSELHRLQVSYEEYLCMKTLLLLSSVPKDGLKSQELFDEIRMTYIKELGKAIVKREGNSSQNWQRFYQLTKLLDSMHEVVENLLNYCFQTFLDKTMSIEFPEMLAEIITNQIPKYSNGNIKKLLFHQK

[4] = target: Glucocorticoid receptor (Homo sapiens) (UniProt P04150); test: GR-EFC Redistribution (AID 451; calls by dose curve; also: potency is read from the fitted curve at half-maximal effect); settings: CHO-K1 GR-EFC translocation, beta-gal luminescence, 2 h
Outline: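 CHO-K1 cells expressing nuclear EA and GR-ED fragments of b-gal; compounds titrated up to 46 uM final, 2 h at 37 C. GR nuclear translocation read as complemented b-gal luminescence after 1 h RT detection.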

[5] = target: Mitogen-activated protein kinase 10 (Mus musculus) (UniProt Q61831); test: JNK3 AlphaScreen Assay (AID 530; active = well fitted curve in either direction with a large enough effect, not every such curve was filed as active;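 also: kinase came from lysate of stimulated human HepG2 cells; signal reports phosphorylation of biotinylated GST-cJun 1-79 at Ser73 with 10 µM ATP; % is scaled to controls: 0 for no effect and ±100 for the full control effect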)
Outline: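 Pre-activated (IL-1β/TNFα) JNK3 in HepG2 lysates phosphorylates biotin-GST-cJun(1-79), 10 uM ATP; anti-phospho-cJun(Ser73) AlphaScreen read at room temperature, pH 7.6 Tris buffer. Compounds pre-incubated 15 min as titrations.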

[6] = target: Guanine nucleotide-binding protein G(i) subunit alpha-1 (Homo sapiens) (UniProt P63096); test: qHTS Assay for Inhibitors of RGS12 GoLoco Motif Activity (Green Fluorophore) (AID 879);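 also: 0% = labeled peptide with Gαi1 and full inhibition = labeled peptide alone without protein; negative values mean loss of peptide binding seen as reduced polarization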
Guanine nucleotide-binding protein G(i) subunit alpha-1 (Homo sapiens), sequence (P63096 whole entry, looked up): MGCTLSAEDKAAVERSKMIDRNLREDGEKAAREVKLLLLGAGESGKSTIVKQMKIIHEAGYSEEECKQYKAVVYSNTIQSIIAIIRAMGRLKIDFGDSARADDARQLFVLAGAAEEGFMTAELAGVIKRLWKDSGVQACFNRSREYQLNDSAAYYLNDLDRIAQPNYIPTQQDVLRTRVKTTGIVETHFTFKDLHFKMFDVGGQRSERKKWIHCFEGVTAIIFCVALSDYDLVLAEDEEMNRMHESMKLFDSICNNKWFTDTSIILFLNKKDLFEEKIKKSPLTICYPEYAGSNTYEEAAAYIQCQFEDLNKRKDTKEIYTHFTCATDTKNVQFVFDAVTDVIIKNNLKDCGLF
Outline: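 Fluorescence polarization assay: 50 nM Gαi1 with 10 nM FITC-labeled RGS12 GoLoco peptide in 10 mM Tris pH 7.5, 150 mM NaCl, 0.1 mM GDP, 0.05% NP40, 10 min at room temperature with compound.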

[7] = target: Muscarinic acetylcholine receptor M1 (Rattus norvegicus) (UniProt P08482); test: qHTS Assay for Antagonists of Acetylcholine Muscarinic M1 Receptor: Kinetic Measurement of Intracellular Calcium Response (AID 943); also: nearly all actives have a fitted effect of over 75% in size; also: potency is read from the fitted curve at half-maximal effect
Muscarinic acetylcholine receptor M1 (Rattus norvegicus), sequence (P08482 whole entry, looked up): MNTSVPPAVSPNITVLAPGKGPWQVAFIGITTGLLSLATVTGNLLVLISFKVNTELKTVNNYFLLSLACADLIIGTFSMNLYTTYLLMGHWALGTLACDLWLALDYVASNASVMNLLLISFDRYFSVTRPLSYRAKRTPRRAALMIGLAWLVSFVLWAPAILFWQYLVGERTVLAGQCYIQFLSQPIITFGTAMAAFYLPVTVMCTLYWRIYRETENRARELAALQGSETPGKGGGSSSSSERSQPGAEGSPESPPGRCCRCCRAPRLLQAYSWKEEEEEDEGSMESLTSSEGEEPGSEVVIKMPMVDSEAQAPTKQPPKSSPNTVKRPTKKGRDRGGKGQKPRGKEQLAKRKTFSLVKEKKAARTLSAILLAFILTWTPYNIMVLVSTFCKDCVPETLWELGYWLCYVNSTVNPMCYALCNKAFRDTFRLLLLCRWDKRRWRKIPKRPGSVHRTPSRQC
Outline: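 CHO cells expressing rat M1 receptor, Fluo-4 loaded, preincubated 10 min with compound, then stimulated with EC80 carbachol (100 nM final). Kinetic calcium fluorescence over 4 min; response taken as peak over basal signal.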

[8] = target: Pyruvate kinase (Leishmania mexicana) (UniProt Q27686); test: qHTS Validation Assay for Inhibitors of Leishmania Mexicana Pyruvate Kinase (AID 945);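 also: 0% = DMSO only neutral control wells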
Pyruvate kinase (Leishmania mexicana), sequence (Q27686 2-499 E452W): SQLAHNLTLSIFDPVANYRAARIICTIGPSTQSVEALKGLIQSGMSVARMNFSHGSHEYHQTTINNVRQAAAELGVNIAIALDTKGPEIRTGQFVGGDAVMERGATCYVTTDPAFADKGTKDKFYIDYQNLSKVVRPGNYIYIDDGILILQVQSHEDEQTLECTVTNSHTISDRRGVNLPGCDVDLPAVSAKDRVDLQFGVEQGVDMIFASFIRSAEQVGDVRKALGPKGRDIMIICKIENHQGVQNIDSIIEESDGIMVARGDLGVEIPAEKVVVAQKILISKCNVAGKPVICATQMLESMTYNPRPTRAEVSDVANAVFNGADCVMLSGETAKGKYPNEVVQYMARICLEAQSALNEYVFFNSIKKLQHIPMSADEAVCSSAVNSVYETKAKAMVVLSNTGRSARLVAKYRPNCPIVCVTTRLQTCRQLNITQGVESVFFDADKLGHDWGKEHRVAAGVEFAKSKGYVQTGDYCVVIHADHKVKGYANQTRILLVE
Outline: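 Eight-point qHTS titrations in triplicate, data normalized to DMSO neutral control. Reaction: 0.2 nM LmPYK E451W mutant, 0.5 mM PEP, 0.1 mM ADP, 7 mM MgCl2, pH 7.2, one hour at room temperature; luminescent ATP detection.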

[9] = target: Alpha-galactosidase A (Homo sapiens) (UniProt P06280); test: Counterscreen for Glucocerebrosidase Inhibitors: qHTS Assay for Human alpha-Galactosidase at pH 4.5 (AID 992); also: 0% is about no effect
Alpha-galactosidase A (Homo sapiens), sequence (P06280 whole entry, looked up): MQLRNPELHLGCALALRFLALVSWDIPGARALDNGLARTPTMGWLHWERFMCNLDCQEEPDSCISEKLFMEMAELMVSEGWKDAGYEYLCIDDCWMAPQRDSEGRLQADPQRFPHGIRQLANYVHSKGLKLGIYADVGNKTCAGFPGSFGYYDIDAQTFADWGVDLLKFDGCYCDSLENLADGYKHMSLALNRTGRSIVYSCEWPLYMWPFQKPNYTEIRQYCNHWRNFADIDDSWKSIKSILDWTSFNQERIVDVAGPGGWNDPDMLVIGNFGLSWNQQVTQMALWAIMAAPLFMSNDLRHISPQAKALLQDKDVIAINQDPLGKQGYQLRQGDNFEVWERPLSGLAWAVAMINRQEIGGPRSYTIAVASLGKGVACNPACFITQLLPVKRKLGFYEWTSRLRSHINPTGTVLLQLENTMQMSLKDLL
Outline: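 Quantitative HTS: compounds tested from 0.7 nM up to 77 uM against 2 nM enzyme with 80 uM 4-MU alpha-D-galactopyranoside. The 20 min room-temperature reaction is stopped with 1M NaOH/1M glycine, pH 10.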

[10] = target: alpha-glucosidase (Oryza sativa, rice) (UniProt Q653V4); test: Counterscreen for Glucocerebrosidase Inhibitors: qHTS Assay for Rice alpha-Glucosidase at pH 5.0 (AID 997);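 also: 0% = full activity with enzyme and -100% = basal without enzyme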
Outline: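 Rice alpha-glucosidase (4 nM final) with 400 uM 4-methylumbelliferyl-alpha-D-glucopyranoside in citrate buffer pH 5.0, 20 min at room temperature, stopped at pH 10; fluorescence 365/440 nm, compounds 0.7 nM–77 uM, AC50 from Hill fits.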

[11] = qHTS Assay for Lipid Storage Modulators (AID 1519; calls by dose curve); settings: Drosophila S3 cells, BODIPY lipid droplet/cell ratio, laser cytometry, cells loaded with oleic acid; for activity change, negative = inhibition: at 25.7 µM (top of the series)
Outline: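 Cells seeded at 5,000 per well were treated with compounds over a concentration series and loaded with oleic acid (400 uM, as added). Lipid droplet fluorescence (488 nm excitation, 500-530 nm channel) was read by laser-scanning cytometry and normalized to 20 uM Triacsin C.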

[12] = target: Ubiquitin carboxyl-terminal hydrolase 1 (Homo sapiens) (UniProt O94782); test: Inhibitors of USP1/UAF1: Pilot qHTS (AID 504865);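 also: rhodamine fluorescence freed from ubiquitin-rhodamine substrate followed over time; top concentration of the series differs between compounds; % is scaled to controls: 0 for no effect and ±100 for the full control effect; nearly all actives have a fitted effect of over 35% in size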
Ubiquitin carboxyl-terminal hydrolase 1 (Homo sapiens), sequence (O94782 whole entry, looked up): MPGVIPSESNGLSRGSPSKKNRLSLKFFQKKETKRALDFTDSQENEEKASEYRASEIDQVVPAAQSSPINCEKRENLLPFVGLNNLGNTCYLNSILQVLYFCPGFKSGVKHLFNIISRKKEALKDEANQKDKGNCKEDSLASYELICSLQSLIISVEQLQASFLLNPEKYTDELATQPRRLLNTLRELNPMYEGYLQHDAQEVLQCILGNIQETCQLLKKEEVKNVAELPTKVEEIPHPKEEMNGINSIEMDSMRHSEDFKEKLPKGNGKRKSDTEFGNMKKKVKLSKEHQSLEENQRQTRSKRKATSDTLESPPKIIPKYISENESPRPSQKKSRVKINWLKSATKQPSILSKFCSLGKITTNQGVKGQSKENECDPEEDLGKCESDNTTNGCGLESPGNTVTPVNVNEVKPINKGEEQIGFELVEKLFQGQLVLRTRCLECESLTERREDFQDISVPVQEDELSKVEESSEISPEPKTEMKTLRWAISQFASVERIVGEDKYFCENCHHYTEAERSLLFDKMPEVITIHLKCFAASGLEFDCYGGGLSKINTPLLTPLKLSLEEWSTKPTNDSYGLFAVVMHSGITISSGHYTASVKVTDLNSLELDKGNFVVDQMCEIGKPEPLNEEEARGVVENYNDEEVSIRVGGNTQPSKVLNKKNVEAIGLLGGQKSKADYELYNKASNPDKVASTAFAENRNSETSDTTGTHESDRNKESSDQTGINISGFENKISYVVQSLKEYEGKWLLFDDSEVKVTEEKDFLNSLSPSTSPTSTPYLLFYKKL
Outline: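 Kinetic fluorescence assay: 1nM USP1/UAF1, 15 min compound preincubation, then 150nM Ub-Rho; 480/540 nm.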

[13] = target: DNA dC->dU-editing enzyme APOBEC-3G (Homo sapiens) (UniProt Q9HC16); test: qHTS for inhibitors of Vif-A3G interactions: Validation (AID 588379); also: 0% is about no effect
DNA dC->dU-editing enzyme APOBEC-3G (Homo sapiens), sequence (Q9HC16 whole entry, looked up): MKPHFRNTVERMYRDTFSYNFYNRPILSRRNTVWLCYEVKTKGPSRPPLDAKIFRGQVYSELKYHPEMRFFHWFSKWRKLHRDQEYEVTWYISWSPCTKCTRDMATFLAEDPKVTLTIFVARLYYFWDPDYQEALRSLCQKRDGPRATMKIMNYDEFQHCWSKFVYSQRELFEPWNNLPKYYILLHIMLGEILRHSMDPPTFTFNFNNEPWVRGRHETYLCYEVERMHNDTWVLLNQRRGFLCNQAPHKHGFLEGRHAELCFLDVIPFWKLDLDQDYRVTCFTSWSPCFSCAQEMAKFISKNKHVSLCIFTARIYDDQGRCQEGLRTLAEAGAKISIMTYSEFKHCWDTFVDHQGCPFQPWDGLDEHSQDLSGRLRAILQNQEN
Outline: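 HeLa cells stably expressing Vif and A3G-eYFP, 700 cells/well, incubated overnight at 37 deg C, then exposed to compound overnight at 37 deg C. Inhibition of Vif-mediated degradation read as increased yellow fluorescence (Ex 488/Em 500-530) by laser-scanning cytometry.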

[14] = tested on: Zika virus NS2B-NS3 protease; test: Primary screen GU AMC qHTS for Zika virus inhibitors (AID 1347154);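 also: 0% = no-inhibitor control and -100% = no-enzyme control; nearly all actives have a fitted effect of over 70% in size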
Outline: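 Unlinked Zika NS2B hydrophilic domain–NS3 protease complex at 25 nM in 10 mM Tris-HCl pH 8.0, 0.01% Tween 20, with an AMC peptide substrate. Fluorescence change (340/450 nm) over 15 min at room temperature, normalized to controls, fitted to 4-parameter Hill.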

[15] = Counterscreen qHTS for small molecule stabilizers of the endoplasmic reticulum resident proteome: GLuc-NoTag assay (AID 1508627);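 also: SH-SY5Y cells given compound then 100 nM thapsigargin to empty ER calcium; 0% = thapsigargin alone and -100% = DMSO vehicle control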
Outline: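 SH-SY5Y cells stably expressing constitutively secreted GLuc without SERCaMP tag, exposed to compound for 19 hr, then to 100 nM thapsigargin for 4 hr at 37C. Medium luciferase was read by coelenterazine luminescence without lysis.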

[16] = Cell Viability qHTS for small molecule stabilizers of the endoplasmic reticulum resident proteome (AID 1508629); settings: cell viability counter-screen, 100 nM thapsigargin for final 4 h;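 also: human SH-SY5Y neuroblastoma cells carrying the GLuc-SERCaMP reporter; compound exposure about 46 h in total before the viability read; % is scaled to controls: 0 for no effect and ±100 for the full control effect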
[17] = Primary qHTS for small molecule stabilizers of the endoplasmic reticulum resident proteome: Secreted ER Calcium Modulated Protein (SERCaMP) assay (AID 1508630); also: % is scaled to controls: 0 for no effect and ±100 for the full control effect
Outline: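 GLuc-SERCaMP-expressing SH-SY5Y cells, pretreated 16 h with compound, are challenged with thapsigargin to empty ER calcium stores; after 4 h, coelenterazine is added directly to the medium and luminescence is imaged.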

[18] = target: Cytochrome P450 3A4 (Homo sapiens) (UniProt P08684); test: qHTS Assay for Activators of Cytochrome P450 3A4 (AID 885); also: nearly all actives have a fitted effect of over 65% in size
Cytochrome P450 3A4 (Homo sapiens), sequence (P08684 whole entry, looked up): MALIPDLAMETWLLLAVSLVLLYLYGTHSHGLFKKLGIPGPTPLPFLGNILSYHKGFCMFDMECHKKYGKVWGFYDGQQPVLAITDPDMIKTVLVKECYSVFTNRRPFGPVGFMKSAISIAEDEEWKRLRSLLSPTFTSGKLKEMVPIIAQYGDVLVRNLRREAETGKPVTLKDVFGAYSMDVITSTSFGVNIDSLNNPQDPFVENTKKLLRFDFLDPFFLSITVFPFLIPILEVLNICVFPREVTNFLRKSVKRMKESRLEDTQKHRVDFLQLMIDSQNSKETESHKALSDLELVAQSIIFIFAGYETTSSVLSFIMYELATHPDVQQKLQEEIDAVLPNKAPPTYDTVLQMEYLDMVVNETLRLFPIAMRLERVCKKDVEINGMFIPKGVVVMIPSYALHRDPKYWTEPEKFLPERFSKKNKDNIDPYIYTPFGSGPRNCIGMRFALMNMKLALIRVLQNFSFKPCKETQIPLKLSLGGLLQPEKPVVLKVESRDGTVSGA
Outline: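 Signal was normalized against complete inhibition by 57 uM ketoconazole. The reaction used 20nM CYP3A4 with 25uM Luciferin-PPXE, 10-min compound preincubation and a 60-min NADPH-supported step at RT.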

[19] = Confirmatory qHTS for small molecule stabilizers of the endoplasmic reticulum resident proteome: Secreted ER Calcium Modulated Protein (SERCaMP) assay (AID 1508628); also: % is scaled to controls: 0 for no effect and ±100 for the full control effect; nearly all actives have a fitted effect of over 40% in size
Outline: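 SH-SY5Y cells stably expressing GLuc-SERCaMP, treated 16 h with compound (primary 1.53, 7.67, 38.3 uM; confirmation 11 concentrations, up to 76.6 uM), then 100 nM thapsigargin for 4 h. Secreted Gaussia luciferase in medium read by coelenterazine luminescence.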

[20] = NFAT Signaling Pathway (AID 444; active = well fitted curve in either direction with a large enough effect, not every such curve was filed as active); settings: Jurkat NFAT-bla M1, carbachol, beta-lactamase ratio, 5 h
Outline: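 Jurkat cells with NFAT-driven β-lactamase reporter and co-expressed M1 receptor, stimulated with carbachol (final 1 uM, ~EC50), compound titration, 5 h at 37 °C. CCF4 loaded 1 h at RT; 460/530 nm ratio gave %activity and AC50.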

[21] = target: 3',5'-cyclic-AMP phosphodiesterase 4B (Homo sapiens) (UniProt Q07343); test: qHTS Assay for Inhibitors of PDE-IV (AID 607; active = well fitted activation curve with a large enough effect in the main read-out, with a control signal flat, not every such curve was filed as active; also: % of control where 0% means no effect)
3',5'-cyclic-AMP phosphodiesterase 4B (Homo sapiens), sequence (Q07343 whole entry, looked up): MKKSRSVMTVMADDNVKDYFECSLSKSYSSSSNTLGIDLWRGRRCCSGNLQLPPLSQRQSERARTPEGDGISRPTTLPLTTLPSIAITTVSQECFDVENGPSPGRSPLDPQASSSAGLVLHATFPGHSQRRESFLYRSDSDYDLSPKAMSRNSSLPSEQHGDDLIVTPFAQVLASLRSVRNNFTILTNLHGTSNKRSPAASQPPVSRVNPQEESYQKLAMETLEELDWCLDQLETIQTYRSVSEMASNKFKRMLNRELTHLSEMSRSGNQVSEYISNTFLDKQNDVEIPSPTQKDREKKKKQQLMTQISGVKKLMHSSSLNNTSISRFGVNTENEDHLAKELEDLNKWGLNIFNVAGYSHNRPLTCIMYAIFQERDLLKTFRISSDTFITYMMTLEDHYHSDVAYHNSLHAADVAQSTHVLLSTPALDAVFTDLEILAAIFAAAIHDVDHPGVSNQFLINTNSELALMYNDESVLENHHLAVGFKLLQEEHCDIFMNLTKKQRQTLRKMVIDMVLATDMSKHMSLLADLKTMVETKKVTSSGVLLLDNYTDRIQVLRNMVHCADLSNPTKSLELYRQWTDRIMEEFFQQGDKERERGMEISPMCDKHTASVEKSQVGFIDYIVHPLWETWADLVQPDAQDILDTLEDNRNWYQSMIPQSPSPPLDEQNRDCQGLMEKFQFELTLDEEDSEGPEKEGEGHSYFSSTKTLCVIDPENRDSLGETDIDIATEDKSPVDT
Outline: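 Cell-based read-out of cAMP via a modified cyclic nucleotide-gated channel and membrane potential dye (535/590 nm) in HEK293 cells expressing PDE4 endogenously. Compounds tested up to 22.9 uM final; 100 uM RO 20-1724 reference.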

[22] = measured here: cell count channel max response
[23] = measured here: lipid channel max response

C[C@@H]([C@H](O)c1ccc(O)cc1)N1CCC(Cc2ccccc2)CC1
active: Potency [7] 12.6 µM
-1.79%: max response [11, 22]
-6.29%: max response [11, 23]
inactive: activity change, negative = inhibition ([1]; at 17.2 µM (top of the series)) -4.89% | activity change, negative = inhibition ([1]; at 38 µM (top of the series)) -7.76% | activity, negative = inhibition ([2]; at 17.2 µM (top of the series)) 8.14% | Potency [3] > 46 µM and > 20.6 µM | Potency [4] > 46 µM and > 20.6 µM | Potency [5] | outcome [6] | Potency [8] | outcome [9] | outcome [10] | activity change, negative = inhibition [11] -1.79% | Potency [12] | Potency [13] | Potency [14] | Potency [15] | max response [16] -8.82%

CC(N)(COP(=O)(O)O)C(=O)O (stereo not drawn)
inactive: Potency [14] | Potency [17]

O=S(=O)(c1cccc2cnccc12)N1CCNCC1
inactive: Potency [3] > 46 µM | Potency [4] > 46 µM | Potency [5] | Potency [18] | Potency [12] | Potency [13] | Potency [14] | Potency [19]

O=C1N=C(O)CN1/N=C\c1ccc(-c2ccc([N+](=O)[O-])cc2)o1
3.82%: max response [11, 22]
inactive: activity change, negative = inhibition ([1]; at 17.2 µM (top of the series)) -13.8% | activity change, negative = inhibition ([1]; at 38 µM (top of the series)) -14.1% | activity change, negative = inhibition ([20]; at 17.2 µM (top of the series)) 4.77% | activity change, negative = inhibition ([20]; at 38 µM (top of the series)) -3.36% | activity, negative = inhibition ([2]; at 17.2 µM (top of the series)) 9.37% | activity, negative = inhibition ([2]; at 38 µM (top of the series)) -4.41% | Potency [3] > 46 µM and > 20.6 µM | Potency [4] > 46 µM and > 20.6 µM | Potency [21] | Potency [7] | outcome [9] | outcome [10] | activity change, negative = inhibition [11] 3.41% | Potency [12] | Potency [13] | Potency [14] | Potency [15]
7.61%: max response [11, 23]
